In PubChem BioAssay AID1508601 (ICCB-Longwood Screening Facility, Harvard Medical School, 2020):
Several values for one entry are separate records, joined by “and”; a condition that tells them apart may be missing. Equal values may be shown once. Hit rate of the full screen: of about 5,700 compounds, about 85 (1%) were called active. Cut-off read from the data, not from the text of the source: active = p53-positive nuclei above about 36% (passing the limit was not always enough); inactive = the rest. Many of the other results were omitted from the sample, so actives are more common in it than they were. Some compounds were tested as several samples or in several runs, with calls that do not always agree.

Key:
[1] = p53 stabilisation in HPV-positive human cells, imaging, p53-positive nuclei imaging, 24 h, 48 h (AID 1508601); conditions: 24/48 h
[2] = target: Cellular tumor antigen p53 (Homo sapiens) (UniProt P04637); assay: as above; conditions: 24/48 h, stronger effect = higher value
Chain of Cellular tumor antigen p53 (Homo sapiens) (P04637 whole entry, looked up): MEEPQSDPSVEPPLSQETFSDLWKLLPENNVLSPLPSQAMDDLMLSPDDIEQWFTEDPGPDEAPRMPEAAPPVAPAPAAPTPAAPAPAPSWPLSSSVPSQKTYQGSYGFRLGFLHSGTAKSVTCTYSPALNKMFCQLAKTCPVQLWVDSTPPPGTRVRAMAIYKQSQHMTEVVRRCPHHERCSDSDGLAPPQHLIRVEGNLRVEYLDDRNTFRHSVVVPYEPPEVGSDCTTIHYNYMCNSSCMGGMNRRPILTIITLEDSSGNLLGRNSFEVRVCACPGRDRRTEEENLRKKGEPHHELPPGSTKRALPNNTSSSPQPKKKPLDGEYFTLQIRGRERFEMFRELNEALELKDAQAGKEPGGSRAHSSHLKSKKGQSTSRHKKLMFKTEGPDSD

[3] = measured here: cell number at 24 h, Library stock concentration: 10 mM
[4] = measured here: cell number at 48 h, Library stock concentration: 10 mM
[5] = Library stock concentration: 10 mM
[6] = measured here: p53 positive nuclei at 24 h, Library stock concentration: 10 mM
[7] = measured here: cell number at 24 h, concentration not given here
[8] = measured here: cell number at 48 h, concentration not given here
[9] = measured here: p53 positive nuclei at 24 h, concentration not given here

## Cc1sc2c(c1C)C(c1ccc(Cl)cc1)=NC(CC(=O)OC(C)(C)C)c1nnc(C)n1-2 (stereo not drawn)
[1]; measured here: cell number at 24 h, Library stock concentration: 80 uM
  nuclei count, normalised: 101% and 128% and 116%
[1]; measured here: cell number at 24 h, Library stock concentration: 400 uM
  nuclei count, normalised: 109% and 128% and 117%
[1]; measured here: cell number at 24 h, Library stock concentration: 2 mM
  nuclei count, normalised: 107% and 132% and 120%
[1]; measured here: cell number at 24 h, Library stock concentration: 3.33 mM
  nuclei count, normalised: 128%
[1]; [3]
  nuclei count, normalised: 99.7% and 123% and 119%
[1]; measured here: cell number at 48 h, Library stock concentration: 80 uM
  nuclei count, normalised: 95.3% and 134% and 114%
[1]; measured here: cell number at 48 h, Library stock concentration: 400 uM
  nuclei count, normalised: 97.6% and 128% and 112%
[1]; measured here: cell number at 48 h, Library stock concentration: 2 mM
  nuclei count, normalised: 109% and 132% and 118%
[1]; measured here: cell number at 48 h, Library stock concentration: 3.33 mM
  nuclei count, normalised: 124%
[1]; [4]
  nuclei count, normalised: 99.9% and 124% and 117%
[2]; Library stock concentration: 80 uM
  p53-positive nuclei, normalised: 0.233% (inactive) and -0.29% (inactive) and -0.79% (inactive)
[2]; Library stock concentration: 400 uM
  p53-positive nuclei, normalised: -0.238% (inactive) and -0.0882% (inactive) and -0.721% (inactive)
[2]; Library stock concentration: 2 mM
  p53-positive nuclei, normalised: 3.93% (inactive) and 0.629% (inactive) and -0.825% (inactive)
[2]; Library stock concentration: 3.33 mM
  p53-positive nuclei, normalised: 7.2% (inactive)
[2]; [5]
  p53-positive nuclei, normalised: 26.8% (active) and 8.08% (inactive) and -0.599% (inactive)
[2]; measured here: p53 positive nuclei at 24 h, Library stock concentration: 80 uM
  p53-positive nuclei, normalised: 0.0692% and 0.858% and -0.21%
[2]; measured here: p53 positive nuclei at 24 h, Library stock concentration: 400 uM
  p53-positive nuclei, normalised: 0.159% and 1.07% and -0.0728%
[2]; measured here: p53 positive nuclei at 24 h, Library stock concentration: 2 mM
  p53-positive nuclei, normalised: 12.9% and 4.45% and -0.21%
[2]; measured here: p53 positive nuclei at 24 h, Library stock concentration: 3.33 mM
  p53-positive nuclei, normalised: 15.6%
[2]; [6]
  p53-positive nuclei, normalised: 54.1% and 21.9% and 0.0629%

## CCCCC/C=C\C/C=C\C/C=C\C/C=C\CCCC(=O)N[C@@H](CO)C(=O)O
[1]; [7]
  nuclei count, normalised: 108%
[1]; [8]
  nuclei count, normalised: 107%
[2]; concentration not given here
  p53-positive nuclei, normalised: 0.0364% (inactive)
[2]; [9]
  p53-positive nuclei, normalised: -0.0848%

## C=C(C)[C@@H]1CCC(C)=C[C@H]1c1c(OC)cc(CCCCC)cc1OC
[1]; [7]
  nuclei count, normalised: 107%
[1]; [8]
  nuclei count, normalised: 109%
[2]; concentration not given here
  p53-positive nuclei, normalised: 0.00281% (inactive)
[2]; [9]
  p53-positive nuclei, normalised: -0.021%

## CCCCC/C=C\C/C=C\C/C=C\C/C=C\CCCC(=O)NC1CC1
[1]; [7]
  nuclei count, normalised: 110%
[1]; [8]
  nuclei count, normalised: 110%
[2]; concentration not given here
  p53-positive nuclei, normalised: -0.0789% (inactive)
[2]; [9]
  p53-positive nuclei, normalised: -0.0843%

## CO[C@H]1[C@H](O)[C@@H](O[C@H]2CC[C@]3(C=O)C4CC[C@]5(C)[C@@H](C6=CC(=O)OC6)CC[C@]5(O)C4CC[C@@H]3C2)O[C@@H](C)[C@@H]1O (stereo partly drawn)
[1]; [7]
  nuclei count, normalised: 35.5%
[1]; [8]
  nuclei count, normalised: 25.2%
[2]; concentration not given here
  p53-positive nuclei, normalised: 50.3% (active)
[2]; [9]
  p53-positive nuclei, normalised: 2.96%

## C[C@@H]1O[C@@H](O[C@H]2CC[C@]3(C=O)C4CC[C@]5(C)[C@@H](C6=CC(=O)OC6)CC[C@]5(O)C4CC[C@]3(O)C2)[C@H](O)[C@H](O)[C@H]1O (stereo partly drawn)
[1]; [7]
  nuclei count, normalised: 35.2%
[1]; [8]
  nuclei count, normalised: 23.7%
[2]; concentration not given here
  p53-positive nuclei, normalised: 28.5% (inactive)
[2]; [9]
  p53-positive nuclei, normalised: 2.41%

## CC1OC(O[C@H]2CC[C@@]3(C)[C@@H](CC[C@@H]4[C@H]3CC[C@]3(C)[C@@H](C5=CC(=O)OC5)CC[C@]43O)C2)CC(O)C1O (stereo partly drawn)
[1]; measured here: cell number at 24 h, Library stock concentration: 500 nM
  nuclei count, normalised: 65.6%
[1]; measured here: cell number at 24 h, Library stock concentration: 1.5 uM
  nuclei count, normalised: 57.4%
[1]; measured here: cell number at 24 h, Library stock concentration: 4.6 uM
  nuclei count, normalised: 53%
[1]; measured here: cell number at 24 h, Library stock concentration: 13.7 uM
  nuclei count, normalised: 48.6%
[1]; measured here: cell number at 24 h, Library stock concentration: 41 uM
  nuclei count, normalised: 45.4%
[1]; measured here: cell number at 24 h, Library stock concentration: 123 uM
  nuclei count, normalised: 41.8%
[1]; measured here: cell number at 24 h, Library stock concentration: 370 uM
  nuclei count, normalised: 40.1%
[1]; measured here: cell number at 24 h, Library stock concentration: 1.111 mM
  nuclei count, normalised: 41.7%
[1]; measured here: cell number at 24 h, Library stock concentration: 3.333 mM
  nuclei count, normalised: 42.7%
[1]; [3]
  nuclei count, normalised: 42.7%
[1]; measured here: cell number at 48 h, Library stock concentration: 500 nM
  nuclei count, normalised: 46.8%
[1]; measured here: cell number at 48 h, Library stock concentration: 1.5 uM
  nuclei count, normalised: 37.2%
[1]; measured here: cell number at 48 h, Library stock concentration: 4.6 uM
  nuclei count, normalised: 33.8%
[1]; measured here: cell number at 48 h, Library stock concentration: 13.7 uM
  nuclei count, normalised: 32.8%
[1]; measured here: cell number at 48 h, Library stock concentration: 41 uM
  nuclei count, normalised: 29.8%
[1]; measured here: cell number at 48 h, Library stock concentration: 123 uM
  nuclei count, normalised: 30.1%
[1]; measured here: cell number at 48 h, Library stock concentration: 370 uM
  nuclei count, normalised: 27.4%
[1]; measured here: cell number at 48 h, Library stock concentration: 1.111 mM
  nuclei count, normalised: 28.3%
[1]; measured here: cell number at 48 h, Library stock concentration: 3.333 mM
  nuclei count, normalised: 30.1%
[1]; [4]
  nuclei count, normalised: 29%
[2]; Library stock concentration: 500 nM
  p53-positive nuclei, normalised: 1.14% (inactive)
[2]; Library stock concentration: 1.5 uM
  p53-positive nuclei, normalised: 2.17% (inactive)
[2]; Library stock concentration: 4.6 uM
  p53-positive nuclei, normalised: 5.96% (inactive)
[2]; Library stock concentration: 13.7 uM
  p53-positive nuclei, normalised: 13.9% (inactive)
[2]; Library stock concentration: 41 uM
  p53-positive nuclei, normalised: 17.9% (inactive)
[2]; Library stock concentration: 123 uM
  p53-positive nuclei, normalised: 17.3% (inactive)
[2]; Library stock concentration: 370 uM
  p53-positive nuclei, normalised: 15.8% (inactive)
[2]; Library stock concentration: 1.111 mM
  p53-positive nuclei, normalised: 18.6% (inactive)
[2]; Library stock concentration: 3.333 mM
  p53-positive nuclei, normalised: 15.3% (inactive)
[2]; [5]
  p53-positive nuclei, normalised: 14% (inactive)
[2]; measured here: p53 positive nuclei at 24 h, Library stock concentration: 500 nM
  p53-positive nuclei, normalised: 0.0832%
[2]; measured here: p53 positive nuclei at 24 h, Library stock concentration: 1.5 uM
  p53-positive nuclei, normalised: 0.441%
[2]; measured here: p53 positive nuclei at 24 h, Library stock concentration: 4.6 uM
  p53-positive nuclei, normalised: 2.38%
[2]; measured here: p53 positive nuclei at 24 h, Library stock concentration: 13.7 uM
  p53-positive nuclei, normalised: 2.28%
[2]; measured here: p53 positive nuclei at 24 h, Library stock concentration: 41 uM
  p53-positive nuclei, normalised: 1.13%
[2]; measured here: p53 positive nuclei at 24 h, Library stock concentration: 123 uM
  p53-positive nuclei, normalised: 0.939%
[2]; measured here: p53 positive nuclei at 24 h, Library stock concentration: 370 uM
  p53-positive nuclei, normalised: 1.03%
[2]; measured here: p53 positive nuclei at 24 h, Library stock concentration: 1.111 mM
  p53-positive nuclei, normalised: 1.24%
[2]; measured here: p53 positive nuclei at 24 h, Library stock concentration: 3.333 mM
  p53-positive nuclei, normalised: 1.62%
[2]; [6]
  p53-positive nuclei, normalised: 0.952%

## O=c1c2cc(F)ccc2ncn1Cc1cn2ccccc2n1
[1]; [7]
  nuclei count, normalised: 98.7%
[1]; [8]
  nuclei count, normalised: 106%
[2]; concentration not given here
  p53-positive nuclei, normalised: -0.262% (inactive)
[2]; [9]
  p53-positive nuclei, normalised: -0.23%

## CCCCC/C=C\C/C=C\C/C=C\C/C=C\CCCC(=O)NC
[1]; [7]
  nuclei count, normalised: 104%
[1]; [8]
  nuclei count, normalised: 99.6%
[2]; concentration not given here
  p53-positive nuclei, normalised: 0.0321% (inactive)
[2]; [9]
  p53-positive nuclei, normalised: -0.0963%
